Test results as given in PubChem BioAssay AID1159580 (chemical genetic matrix, 2015).
“And” between values parts separate entries of the source, which are not always exact repeats. Identical values can stand only once. Screen size: about 5,500 compounds; about 2,000 (36%) were called active. Inconclusive results (about 18%) are left out. Cut-off read from the data, not from the text of the source: active = normalized growth mostly below about 0.91 (no sharp cut-off); inconclusive = no clear call, values can overlap the other calls; inactive = mostly above about 0.92. The list shows a part of the results.

Assay: chemical genetic growth profiling, strain panel (AID 1159580);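 note: tested at 20 µM; growth read once vehicle control cultures reached saturation at 30 °C; 1 = growth at the plate median or of vehicle wells; lower values mean less growth of the strain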
Conditions: S. cerevisiae deletion strains, growth OD

Measured: normalized growth

CCCCC(=O)O[C@H]1CCC2C3CCc4cc(O)ccc4C3CC[C@@]21C (some centres not stated)
inactive: locus YAL021C, strain ccr4, stronger effect = lower value 1.02 | locus YAL026C, strain drs2, stronger effect = lower value 1.02 | locus YAL030W, strain snc1, stronger effect = lower value 1.03 | locus YBL061C, strain skt5, stronger effect = lower value 1.01 | locus YBR009C, strain hhf1, stronger effect = lower value 0.988 | locus YBR021W, strain FUR4, stronger effect = lower value 0.99 | locus YBR023C, strain chs3, stronger effect = lower value 1.01 | locus YBR171W, strain sec66, stronger effect = lower value 1.03 | locus YBR229C, strain ROT2, stronger effect = lower value 0.943 | locus YBR231C, strain swc5, stronger effect = lower value 1.04 | locus YBR279W, strain paf1, stronger effect = lower value 1.01 | locus YCL011C, strain gbp2, stronger effect = lower value 1.01 | locus YCL016C, strain dcc1, stronger effect = lower value 0.979 | locus YCL029C, strain bik1, stronger effect = lower value 0.98 | locus YCL061C, strain MRC1, stronger effect = lower value 1.02 | locus YCL069W, strain vba3, stronger effect = lower value 1.01 | locus YCR088W, strain abp1, stronger effect = lower value 1.01 | locus YDL005C, strain med2, stronger effect = lower value 1.01 | locus YDL035C, strain GPR1, stronger effect = lower value 0.948 | locus YDL040C, strain nat1, stronger effect = lower value 1.02 | locus YDL074C, strain BRE1, stronger effect = lower value 0.926 | locus YDL101C, strain DUN1, stronger effect = lower value 0.98 | locus YDL134C, strain PPH21, stronger effect = lower value 0.954 | locus YDL185W, strain tfp1, stronger effect = lower value 0.988 | locus YDL192W, strain arf1, stronger effect = lower value 1 | locus YDR001C, strain nth1, stronger effect = lower value 1.01 | locus YDR069C, strain doa4, stronger effect = lower value 1.01 | locus YDR101C, strain arx1, stronger effect = lower value 0.953 | locus YDR137W, strain rgp1, stronger effect = lower value 0.973 | locus YDR150W, strain NUM1, stronger effect = lower value 0.988 | locus YDR159W, strain sac3, stronger effect = lower value 0.953 | locus YDR162C, strain NBP2, stronger effect = lower value 0.919 | locus YDR195W, strain ref2 1.03 | locus YDR297W, strain sur2, stronger effect = lower value 1.03 | locus YDR318W, strain mcm21, stronger effect = lower value 0.996 | locus YDR334W, strain swr1, stronger effect = lower value 1.02 | locus YDR335W, strain msn5, stronger effect = lower value 1.02 | locus YDR388W, stronger effect = lower value 0.992 | locus YDR392W, strain spt3, stronger effect = lower value 0.804 | locus YDR502C, strain sam2, stronger effect = lower value 0.995 | locus YEL003W, strain gim4, stronger effect = lower value 1.02 | locus YEL037C, strain rad23, stronger effect = lower value 1.02 | locus YEL061C, strain CIN8 (second series), stronger effect = lower value 1.02 | locus YEL061C, strain CIN8, stronger effect = lower value 0.985 | locus YER015W, strain faa2, stronger effect = lower value 1 | locus YER016W, strain bim1, stronger effect = lower value 1 | locus YER110C, stronger effect = lower value 1.01 | locus YER111C, strain swi4, stronger effect = lower value 1.01 | locus YER155C, strain BEM2 (second series), stronger effect = lower value 1.03 | locus YER155C, strain BEM2, stronger effect = lower value 0.979 | locus YER167W, strain BCK2, stronger effect = lower value 0.979 | locus YFR010W, strain ubp6, stronger effect = lower value 1.04 | locus YGL078C, strain dbp3, stronger effect = lower value 1.01 | locus YGL086W, strain mad1, stronger effect = lower value 0.968 | locus YGL167C, strain pmr1, stronger effect = lower value 1.04 | locus YGL173C, strain kem1, stronger effect = lower value 1.01 | locus YGL227W, strain vid30, stronger effect = lower value 1.01 | locus YGL240W, strain doc1, stronger effect = lower value 1.04 | locus YGL248W, strain PDE1, stronger effect = lower value 0.976 | locus YGL253W, strain hxk2, stronger effect = lower value 0.997 | locus YGR078C, strain PAC10, stronger effect = lower value 0.973 | locus YGR135W, strain pre9, stronger effect = lower value 1.07 | locus YGR252W, strain gcn5, stronger effect = lower value 1.1 | locus YHR013C, strain ard1, stronger effect = lower value 1.03 | locus YHR027C, strain rpn1, stronger effect = lower value 1.02 | locus YHR030C, strain SLT2, stronger effect = lower value 0.98 and 0.996 | locus YHR079C, strain IRE1 (second series), stronger effect = lower value 0.997 | locus YHR079C, strain IRE1, stronger effect = lower value 0.989 | locus YHR094C, strain hxt1, stronger effect = lower value 0.991 | locus YHR129C, strain ARP1, stronger effect = lower value 0.989 | locus YHR142W, strain chs7, stronger effect = lower value 1.01 | locus YHR200W, strain rpn10, stronger effect = lower value 0.998 | locus YIL066C, strain RNR3, stronger effect = lower value 0.961 | locus YIL073C, strain SPO22, stronger effect = lower value 1 | locus YIL125W, strain kgd1, stronger effect = lower value 0.998 | locus YIR030C, strain dcg1, stronger effect = lower value 1.01 | locus YJL092W, strain hpr5, stronger effect = lower value 1.01 | locus YJL095W, strain BCK1 (second series), stronger effect = lower value 1.02 | locus YJL095W, strain BCK1, stronger effect = lower value 0.926 and 0.996 | locus YJL115W, strain asf1, stronger effect = lower value 1.02 | locus YJL129C, strain trk1, stronger effect = lower value 0.996 | locus YJL134W, strain LCB3, stronger effect = lower value 0.982 | locus YJL154C, strain vps35, stronger effect = lower value 1.01 | locus YJL164C, strain tpk1, stronger effect = lower value 0.987 | locus YJL166W, strain qcr8, stronger effect = lower value 1.02 | locus YJL168C, strain set2, stronger effect = lower value 1 | locus YJL187C, strain SWE1 (second series), stronger effect = lower value 0.982 | locus YJL187C, strain SWE1, stronger effect = lower value 1.02 | locus YJR043C, strain POL32, stronger effect = lower value 0.955 | locus YJR066W, strain TOR1, stronger effect = lower value 0.916 | locus YKL009W, strain mrt4, stronger effect = lower value 0.95 | locus YKL068W, stronger effect = lower value 0.989 | locus YKL085W, strain MDH1 (second series), stronger effect = lower value 1.01 | locus YKL085W, strain MDH1, stronger effect = lower value 1.01 | locus YKL160W, strain elf1, stronger effect = lower value 1.01 | locus YKL190W, strain CNB1, stronger effect = lower value 0.992 | locus YKR001C, strain vps1, stronger effect = lower value 0.959 | locus YKR026C, strain gcn3, stronger effect = lower value 1.01 | locus YKR091W, strain srl3, stronger effect = lower value 1.01 | locus YLL001W, strain dnm1, stronger effect = lower value 1.02 | locus YLL026W, stronger effect = lower value 1.02 | locus YLL041C, strain sdh2, stronger effect = lower value 1.02 | locus YLR027C, strain aat2, stronger effect = lower value 1.03 | locus YLR039C, strain RIC1, stronger effect = lower value 0.848 | locus YLR058C, strain SHM2, stronger effect = lower value 0.96 | locus YLR102C, strain apc9, stronger effect = lower value 1.01 | locus YLR113W, strain HOG1, stronger effect = lower value 1.03 | locus YLR221C, strain rsa3, stronger effect = lower value 0.995 | locus YLR258W, strain gsy2, stronger effect = lower value 1 | locus YLR262C, strain YPT6 (second series), stronger effect = lower value 0.974 | locus YLR262C, strain YPT6, stronger effect = lower value 0.749 | locus YLR268W, strain sec22, stronger effect = lower value 0.982 | locus YLR320W, strain mms22, stronger effect = lower value 0.981 | locus YLR330W, strain CHS5, stronger effect = lower value 0.984 | locus YLR342W, strain FKS1 (second series), stronger effect = lower value 0.98 | locus YLR342W, strain FKS1, stronger effect = lower value 0.998 | locus YLR357W, strain rsc2, stronger effect = lower value 0.999 | locus YLR370C, strain arc18, stronger effect = lower value 1.03 | locus YLR371W, strain rom2, stronger effect = lower value 0.985 | locus YLR384C, strain iki3, stronger effect = lower value 1.02 | locus YLR418C, strain cdc73, stronger effect = lower value 1.02 | locus YML016C, strain PPZ1, stronger effect = lower value 0.979 | locus YML032C, strain rad52, stronger effect = lower value 0.987 | locus YML120C, strain ndi1, stronger effect = lower value 1.02 | locus YML124C, strain tub3, stronger effect = lower value 1 | locus YMR058W, strain fet3, stronger effect = lower value 1.02 | locus YMR078C, strain ctf18, stronger effect = lower value 1 | locus YMR125W, strain sto1, stronger effect = lower value 0.999 | locus YMR129W, stronger effect = lower value 1.01 | locus YMR205C, strain PFK2, stronger effect = lower value 0.985 | locus YMR223W, strain ubp8, stronger effect = lower value 1.04 | locus YMR231W, strain pep5, stronger effect = lower value 1.05 | locus YMR307W, strain GAS1, stronger effect = lower value 0.881 | locus YNL067W, strain RPL9B, stronger effect = lower value 0.982 | locus YNL071W, strain lat1, stronger effect = lower value 0.965 | locus YNL128W, strain TEP1, stronger effect = lower value 0.982 | locus YNL183C, strain NPR1, stronger effect = lower value 0.983 | locus YNL209W, strain ssb2, stronger effect = lower value 1.02 | locus YNL233W, strain BNI4, stronger effect = lower value 0.986 | locus YNL248C, strain rpa49, stronger effect = lower value 1.01 | locus YNL250W, strain rad50, stronger effect = lower value 0.984 | locus YNL271C, strain bni1, stronger effect = lower value 1 | locus YNL298W, strain CLA4, stronger effect = lower value 1 | locus YNL307C, strain MCK1, stronger effect = lower value 1 | locus YNL322C, strain KRE1 (second series), stronger effect = lower value 1.01 | locus YNL322C, strain KRE1, stronger effect = lower value 0.998 | locus YNR049C, strain mso1, stronger effect = lower value 1 | locus YNR052C, strain pop2, stronger effect = lower value 1.01 | locus YOL012C, strain htz1 1.24 | locus YOL147C, strain pex11, stronger effect = lower value 1.01 | locus YOR001W, strain rrp6, stronger effect = lower value 1.03 | locus YOR061W, strain CKA2, stronger effect = lower value 0.962 | locus YOR069W, strain VPS5, stronger effect = lower value 0.984 | locus YOR070C, strain gyp1, stronger effect = lower value 1.02 | locus YOR080W, strain dia2, stronger effect = lower value 1.03 | locus YOR083W, strain WHI5, stronger effect = lower value 1 | locus YOR106W, strain vam3, stronger effect = lower value 1.04 | locus YOR136W, strain idh2, stronger effect = lower value 1 | locus YOR144C, strain elg1, stronger effect = lower value 0.999 | locus YOR184W, strain ser1, stronger effect = lower value 0.969 | locus YOR231W, strain MKK1, stronger effect = lower value 1.04 | locus YOR265W, strain rbl2, stronger effect = lower value 1.02 | locus YOR270C, strain vph1, stronger effect = lower value 0.965 | locus YOR290C, strain snf2, stronger effect = lower value 0.988 | locus YOR316C, strain cot1, stronger effect = lower value 0.994 | locus YPL051W, strain arl3, stronger effect = lower value 1.01 | locus YPL055C, strain LGE1, stronger effect = lower value 0.959 | locus YPL078C, strain atp4, stronger effect = lower value 1.03 | locus YPL106C, strain sse1, stronger effect = lower value 1 | locus YPL240C, strain hsp82, stronger effect = lower value 1.01 | locus YPL241C, strain CIN2, stronger effect = lower value 0.975 | locus YPL256C, strain CLN2, stronger effect = lower value 1 | locus YPR119W, strain clb2, stronger effect = lower value 0.998 | locus YPR141C, strain kar3, stronger effect = lower value 0.997 | locus YPR163C, strain tif3, stronger effect = lower value 1.01 | locus YPR167C, strain met16, stronger effect = lower value 1 | strain wtn01, stronger effect = lower value 1.03
